# Measurements as given in PubChem BioAssay.
# Biological target: Torsin-1A-interacting protein 1 (Homo sapiens) (UniProt Q5JTV8)
# Experiment: LAP1 binders from COS7 cell lysate, primary screen, small-molecule microarray, 635/667 nm fluorescence (AID 1116)
# Settings: COS7-hLAP1 lysate binding, 635 nm fluorescence, higher = more signal
# Chain of Torsin-1A-interacting protein 1 (Homo sapiens) (Q5JTV8 whole entry, looked up): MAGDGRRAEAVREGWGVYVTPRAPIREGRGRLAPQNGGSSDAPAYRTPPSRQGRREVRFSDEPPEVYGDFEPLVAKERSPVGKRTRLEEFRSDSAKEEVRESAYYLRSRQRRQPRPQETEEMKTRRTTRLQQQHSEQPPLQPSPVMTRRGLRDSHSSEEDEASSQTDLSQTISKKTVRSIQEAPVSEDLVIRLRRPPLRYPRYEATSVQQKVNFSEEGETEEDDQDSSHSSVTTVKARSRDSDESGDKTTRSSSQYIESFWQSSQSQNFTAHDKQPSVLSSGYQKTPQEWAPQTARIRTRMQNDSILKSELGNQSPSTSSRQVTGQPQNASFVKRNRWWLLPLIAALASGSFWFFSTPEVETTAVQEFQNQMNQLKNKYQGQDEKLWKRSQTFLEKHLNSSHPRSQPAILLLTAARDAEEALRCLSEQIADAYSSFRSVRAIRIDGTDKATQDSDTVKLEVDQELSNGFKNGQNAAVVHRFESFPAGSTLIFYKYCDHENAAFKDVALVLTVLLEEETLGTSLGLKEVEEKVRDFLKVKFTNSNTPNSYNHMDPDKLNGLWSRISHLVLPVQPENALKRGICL
row,Compound,composite z-score
1,CCCNC(=O)[C@@H]1c2ccccc2C(=O)N(Cc2ccc(OC(F)(F)F)cc2)[C@H]1c1ccc(CO)cc1,0.448
2,O=C1OCCC=C[C@H]2OC34C=CCN(Cn5nnc6ccccc65)C(=O)[C@H]3N(CCCO)C(=O)[C@@H]4C12 (stereo not given in full),0.879
3,CCOC(=O)C[C@H]1[C@H](OC(=O)c2ccc(-c3ccccc3)cc2)[C@@H](NC(=O)CC(C)C)c2cc(OCCCO)ccc2N1C(=O)c1ccc2ccccc2n1,-0.289
4,COCCOC(=O)N1C(=O)[C@@]2(c3cc(C#CC4=CCCCC4)ccc31)[C@H](c1ccccc1OCCO)N1[C@H](c3ccccc3)[C@H](c3ccccc3)OC(=O)[C@H]1[C@@H]2C(=O)NC[C@H](O)c1ccccc1,0.978
5,COCCCNC(=O)[C@@]1(Sc2ccc(C)cc2)CC(=O)N(C2Cc3ccccc3C2)[C@@H]1c1ccc(CO)cc1,0.423
6,COc1cc2c(cc1O)C(c1ccc(CN3CCCC3)cc1)N(Cc1cc3c(cc1Br)OCO3)CC2 (stereo not given),0.16
7,CC(C)(C)OC(=O)CC[C@@]1(C(=O)NCC(O)CO)N=C(c2ccc(OCCCO)cc2)O[C@@H]1c1ccccc1CN=[N+]=[N-] (stereo not given in full),1.64
8,Cc1ccc(S[C@]2(C(=O)NCCN3CCOCC3)CC(=O)N(Cc3ccccc3Cl)[C@@H]2c2ccc(CO)cc2I)cc1,2.35
9,CC1CC/C=C\[C@H]2OC34C=CCN(C(C)(C)C)C(=O)[C@H]3N(CCCCCO)C(=O)[C@@H]4C2C(=O)O1 (stereo not given in full),-0.348
10,COc1ccc(CCNC(=O)[C@@]2(c3ccc([N+](=O)[O-])cc3)CC(=O)N(C3CCCCC3)[C@@H]2c2ccc(CO)cc2)cc1,0.774
11,COCCOC(=O)N1C(=O)[C@@]2(c3cc(C#CCNC(N)=O)ccc31)[C@H](C(N)=O)[C@H]1C(=O)O[C@H](c3ccccc3)[C@H](c3ccccc3)N1[C@@H]2c1ccccc1OCCO,1.26
12,COC(=O)[C@@H]1N=C(c2ccc(OCCCO)cc2)O[C@@H]1C,1.71
13,O=C(c1ccccc1)N1C(=O)[C@]2(Cc3ccccc31)N=C(c1ccc(OCCCO)cc1)O[C@@H]2c1ccccc1,0.688
14,O=C(NCCN1CCOCC1)[C@@H]1c2ccccc2C(=O)N(C2Cc3ccccc3C2)[C@H]1c1ccc(CO)cc1,0.554
15,CCCCC(CC)C(O)C1C=CC2C(=O)N(C)C(=O)C2N1Nc1ccccc1 (stereo not given),0.466
16,CC[C@@H]1C=C(C(=O)O)[C@H](c2ccc(C#N)cc2)N1S(=O)(=O)c1ccc(C)cc1,2.47
17,[N-]=[N+]=Nc1ccccc1C[C@@]1(C(N)=O)N=C(c2ccc(OCCCO)cc2)O[C@@H]1c1ccccc1N=[N+]=[N-],1.01
18,C=CC[C@@H](OC(=O)Nc1ccc(SC)cc1)c1ccc(O)c(F)c1,0.958

row,Compound,composite z-score
1,CS(=O)(=O)CCOC(=O)C1=CC(c2ccc(CO)cc2)=CC(C2CC2)N(Cc2sc3ccccc3c2Cl)C=C1C(=O)OCCS(C)(=O)=O (stereo not given),0.702
2,CCOC(=O)C[C@H]1[C@H](OC(=O)c2ccccc2-c2ccccc2)[C@@H](NC(=O)c2ccc3ccccc3n2)c2cc(OCCCO)ccc2N1C(=O)Cc1ccc(OC)cc1,0.781
3,CCOC(=O)C1=C[C@@H](C(C)(C)C)N(S(=O)(=O)c2ccc(C)cc2)[C@H]1c1cccc2ccccc12,-0.281
4,Cc1ccc(S[C@]2(C(=O)O)CC(=O)N(C3CCCCC3)[C@@H]2c2ccc(CO)cc2I)cc1,1.4
5,COc1ccc([Si](C)(C)[C@@H]2[C@@H](CCO)O[C@]3(C(=O)N(Cc4ccccc4)c4ccc(N5C(=O)c6cccc7cccc5c67)cc43)[C@H]2C)cc1,-0.697
6,O=C(Cc1ccccc1)[C@H]1C2C=CCCC(c3ccccc3)=C2CN1Cc1ccccc1 (stereo not given in full),0.163
7,COc1ccccc1CN1C(=O)c2ccccc2[C@](Cc2ccccc2I)(C(=O)O)[C@@H]1c1ccc(CO)cc1,0.152
8,Cc1cc(C)c(C(O)C2C=CC3C(=O)N(c4ccccc4)C(=O)C3N2Nc2ccccc2F)c(C)c1 (stereo not given),0.563
9,CN(C)c1ccc(C(O)C2C=CC3C(=O)NC(=O)C3N2Nc2ccccn2)cc1 (stereo not given),-0.269
10,C[N+](C)(C)CCCC[C@@H]1NC(=O)[C@@H]2C[C@H](C(=O)NCCCCCCN)[C@H](c3cccc(OCCO)c3)N2C1=O,2.55
11,CCN(CC)c1ccc(N2CC=CC34O[C@@H]5/C=C\CCCOC(=O)C5[C@H]3C(=O)N(C(C)CO)[C@@H]4C2=O)cc1 (stereo not given in full),-0.421
12,CCCCC=C[C@@H](NC(=O)OCc1ccccc1Cl)c1ccccc1,0.28
13,CCCN1C(=O)[C@]2(Cc3ccccc31)N=C(c1ccc(OCCCO)cc1)O[C@@H]2c1ccccc1,0.414
14,C=CCNC(=O)[C@H]1[C@@H]2C(=O)O[C@@H](c3ccccc3)[C@@H](c3ccccc3)N2[C@@H](c2ccccc2OCCO)[C@]12C(=O)N(C(=O)OCCOC)c1ccc(C#CC3(O)CCCCCC3)cc12,1.22
15,CN1C(=O)C2C=CC(C(O)c3cccn3C)N(Nc3ccc([N+](=O)[O-])cc3[N+](=O)[O-])C2C1=O (stereo not given),-0.0083
16,CCCCC(CC)C(O)C1C=CC2C(=O)N(c3ccccc3)C(=O)C2N1Nc1ccccc1F (stereo not given),0.928
17,COCCOC(=O)N1C(=O)[C@@]2(c3ccccc31)[C@H](C(=O)NC[C@H](O)c1ccccc1)[C@H]1C(=O)O[C@H](c3ccccc3)[C@H](c3ccccc3)N1[C@@H]2c1ccc(O)cc1,1.21
